Autofluor 339: intrinsic fluorescence of library compounds, ex339/em460 – biochemical, MLSMR library, data from DPM-DC assay, artefact control, profiling panel; 5.5% of 65,000 active; compound autofluorescence, ex339/em460 nm, NADH buffer; active compounds read high; 1 = no-compound wells, NADH background; fluorescence fold increase at 10 µM;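 active means at 10 µM, mean starting fluorescence two-fold or more over control wells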;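 further: signal is the first read of a kinetic run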
NADH coupling: blocks coupling enzymes of NAD/NADH assays | coupled PK/LDH NADH assays, four targets | IC50, µM (highest dose often 10 µM) | 0.02% of 65,000 active;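 active means single-dose screening hits from any of four coupled enzyme assays that gave an IC50 when retested across doses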;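 further: the DPM-DC format reads NADH fluorescence rather than 340 nm absorbance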
mHtt clearance: mutant huntingtin protein clearance; HeLa Exon1htt(103Q)mCFP, aggregate imaging; zero = plate's median compound well; inhibition, % at 1.5 µM; 0.42% of 47,000 active;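 active means inhibition of aggregate fluorescence above about 70%, also judged a hit by eye on the cell image, limit read from the data, passing the limit was not always enough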;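 further: cells exposed to compound for three days before fixation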
A340 absorber: absorbance at 340 nm | compound absorbance at 340 nm, fold over control | fold change at 10 µM | 65,000 tested, under 10 active | AID 708;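 active means at 10 µM dose, initial 340 nm absorbance at least 2 fold that of control wells; inactive means change under 2 fold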;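 further: initial absorbance extrapolated from kinetic A340 decline of NADH oxidation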
M1 antag: blocks the rat M1 muscarinic receptor response to acetylcholine; P08482; CHO-M1 cells, Fluo-4 calcium, ACh EC80 antagonist mode; active compounds read low; B-score at 10 µM; 3.4% of 64,000 active;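 active means calcium fluorescence response, raw or row-and-column corrected B-score, differing from the plate sample mean either way at a set confidence level, mostly lower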
Target sequence (P08482 whole entry, looked up): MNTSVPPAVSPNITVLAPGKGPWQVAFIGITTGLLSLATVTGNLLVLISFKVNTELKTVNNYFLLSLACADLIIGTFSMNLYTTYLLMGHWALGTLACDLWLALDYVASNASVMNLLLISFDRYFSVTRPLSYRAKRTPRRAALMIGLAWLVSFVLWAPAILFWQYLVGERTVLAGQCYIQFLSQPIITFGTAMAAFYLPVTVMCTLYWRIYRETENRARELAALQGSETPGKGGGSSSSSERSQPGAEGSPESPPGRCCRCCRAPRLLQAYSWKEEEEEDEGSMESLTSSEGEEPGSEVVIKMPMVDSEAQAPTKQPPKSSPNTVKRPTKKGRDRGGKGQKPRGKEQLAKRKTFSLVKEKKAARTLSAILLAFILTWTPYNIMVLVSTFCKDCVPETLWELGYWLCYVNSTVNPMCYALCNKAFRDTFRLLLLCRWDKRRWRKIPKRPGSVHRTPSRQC
M1 ag: activates the M1 muscarinic receptor; CHO-M1 cells, Fluo-4 calcium fluorescence, agonist mode; active compounds read high; B-score at 10 µM; 3% of 64,000 active;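 active means fluorescence rise, raw or as B-score row- and column-corrected plate score, outside the 99.7% band of its plate's samples, either direction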
Numbers stand for hits. Sampled rows, rich in hits. Any-hit rate of the full collection: about 9.3%.

c1ccc(N2CCN(Cc3cn4cccnc4n3)CC2)cc1 was read as Autofluor 339 inactive, NADH coupling inactive, A340 absorber inactive, M1 antag inactive and M1 ag inactive.
O=c1[nH]c2cc3c(cc2cc1CN(Cc1nnnn1CC1CCCO1)C1CCCC1)OCO3 (configuration not stated) was read as Autofluor 339 2.5, NADH coupling inactive, A340 absorber inactive, M1 antag inactive and M1 ag inactive.
`N=c1c(C(=O)NCc2ccc(F)cc2)cc2c(=O)n3ccccc3nc2n1CCCN1CCOCC1` gave Autofluor 339 2.95, NADH coupling inactive, A340 absorber inactive, M1 antag inactive and M1 ag inactive.
Screening CCn1c(SCC(=O)N2CCc3ccccc32)nnc1-c1ccco1 returned mHtt clearance inactive.
For COc1ccc(-n2nc3cc(C)c(NC(=O)c4cccnc4)cc3n2)cc1 the results were Autofluor 339 3.3, NADH coupling inactive, A340 absorber inactive, M1 antag inactive and M1 ag inactive.
`O=c1[nH]c2ccsc2c(=O)n1-c1ccc(F)c(Cl)c1` gave Autofluor 339 inactive, NADH coupling inactive, A340 absorber inactive, M1 antag inactive and M1 ag inactive.
For CN(CC(=O)Nn1cnnc1)S(=O)(=O)c1ccccc1 the results were mHtt clearance inactive.
`N=c1c(C(=O)NC2CCCCC2)cc2c(=O)n3ccccc3nc2n1CCN1CCOCC1` gave Autofluor 339 3.87, NADH coupling inactive, A340 absorber inactive, M1 antag inactive and M1 ag inactive.
O=C(NCCN1CCCCCC1)c1ccc(N2CCCC2=O)cc1 was read as Autofluor 339 inactive, NADH coupling inactive, mHtt clearance inactive, A340 absorber inactive, M1 antag 2.3 and M1 ag inactive.
Screening Cc1ccc2[nH]c(C(=O)O)c(NC(=O)CN3CCN(c4cccc(C)c4C)CC3)c2c1 returned Autofluor 339 inactive, NADH coupling inactive, A340 absorber inactive, M1 antag inactive and M1 ag inactive.
Cc1cc(N2CCCCC2)n2ncc(-c3ccc(Cl)cc3)c2n1 was read as Autofluor 339 3.73, NADH coupling inactive, A340 absorber inactive, M1 antag inactive and M1 ag inactive.
For CCCN1CCCc2cc(CN)ccc21 the results were Autofluor 339 inactive, NADH coupling inactive, A340 absorber inactive, M1 antag inactive and M1 ag 5.65.
Screening CN1CCCc2cc(C=O)ccc21 returned mHtt clearance inactive.
For COc1ccc2c(c1)CCc1c(C(=O)NCCc3ccc(OC)c(OC)c3)noc1-2 the results were Autofluor 339 inactive, NADH coupling inactive, mHtt clearance inactive, A340 absorber inactive, M1 antag inactive and M1 ag inactive.
`CCC(C)n1c(-c2cccs2)nc2nc3ccccc3nc21` (configuration not stated) gave Autofluor 339 3.9, NADH coupling inactive, A340 absorber inactive, M1 antag inactive and M1 ag inactive.
For CC(C)CC(c1nnnn1C1CCCCC1)N1CCN(c2ncccn2)CC1 (configuration not stated) the results were Autofluor 339 inactive, NADH coupling inactive, mHtt clearance inactive, A340 absorber inactive, M1 antag inactive and M1 ag inactive.
Screening CCOC(=O)C1CCN(c2cc(C)nc3cc(-c4cccc(F)c4)nn23)CC1 returned Autofluor 339 2.6, NADH coupling inactive, A340 absorber inactive, M1 antag inactive and M1 ag inactive.
CS(=O)(=O)c1sc2nc(-c3cccs3)cc(-c3ccccc3)c2c1N was read as Autofluor 339 3.77, NADH coupling inactive, mHtt clearance inactive, A340 absorber inactive, M1 antag inactive and M1 ag inactive.
Screening Cn1cc(SCC(=O)Nc2nc3ccccc3s2)c2ccccc21 returned Autofluor 339 inactive, NADH coupling inactive, mHtt clearance inactive, A340 absorber inactive, M1 antag inactive and M1 ag inactive.
O=C(NCc1ccco1)c1cc2ccc(O)cc2oc1=O was read as Autofluor 339 3.83, NADH coupling inactive, mHtt clearance inactive, A340 absorber inactive, M1 antag inactive and M1 ag inactive.
O=c1[nH]c2cc3c(cc2cc1C(c1nnnn1Cc1ccccc1)N1CCN2CCCC2C1)OCCO3 (configuration not stated) was read as Autofluor 339 4.7, NADH coupling inactive, mHtt clearance inactive, A340 absorber inactive, M1 antag inactive and M1 ag inactive.
Cc1onc(-c2ccccc2)c1C(=O)N1CCN(C/C=C/c2ccccc2)CC1 was read as Autofluor 339 inactive, NADH coupling inactive, mHtt clearance inactive, A340 absorber inactive, M1 antag inactive and M1 ag inactive.
`CCCOc1ccc2oc(=O)c3c(c2c1)CCCN3C(=O)CN1CCN(C(=O)c2ccco2)CC1` gave Autofluor 339 2.97, NADH coupling inactive, A340 absorber inactive, M1 antag inactive and M1 ag inactive.
For COc1ccc2c(c1)CCc1c(C(=O)N3CC4(C)CC3CC(C)(C)C4)noc1-2 (configuration not stated) the results were Autofluor 339 inactive, NADH coupling inactive, mHtt clearance inactive, A340 absorber inactive, M1 antag inactive and M1 ag 26.7.
`CCOC(=O)c1cc(-c2cccs2)nc2onc(C)c12` gave Autofluor 339 4.83, NADH coupling inactive, A340 absorber inactive, M1 antag inactive and M1 ag inactive.
For CCN(CC)S(=O)(=O)c1cc(C(=O)NC2CCCCC2)ccc1C the results were Autofluor 339 inactive, NADH coupling inactive, A340 absorber inactive, M1 antag inactive and M1 ag inactive.
Screening Nc1c(C(=O)NC2CCCCC2)c2nc3ccccc3nc2n1/N=C/c1ccco1 returned Autofluor 339 3.68, NADH coupling inactive, A340 absorber inactive, M1 antag inactive and M1 ag inactive.
For Cc1cccc(Nc2nc(NCc3ccco3)nc(N3CCOCC3)n2)c1 the results were Autofluor 339 inactive, NADH coupling inactive, mHtt clearance inactive, A340 absorber inactive, M1 antag inactive and M1 ag inactive.
Cc1cc(C)cc(N(CC(=O)NCc2ccco2)S(=O)(=O)c2c(C)noc2C)c1 was read as Autofluor 339 inactive, NADH coupling inactive, mHtt clearance inactive, A340 absorber inactive, M1 antag inactive and M1 ag inactive.
Screening COC(=O)c1cc2c(s1)-c1ccccc1OC2 returned Autofluor 339 2.1, NADH coupling inactive, A340 absorber inactive, M1 antag inactive and M1 ag inactive.

Compound activity as filed in PubChem BioAssay.
